From PubChem BioAssay
Calls of active or inactive are those of the source. The rule behind the calls is not given here.

Assay: P. aeruginosa biofilm formation inhibitors, primary screen, strain PAO1, LB-PBS medium, absorbance 600 nm (AID 1176); note: test concentration not given here
Conditions: P. aeruginosa PAO1 growth/biofilm, A600, 12 h; higher = more signal

z-score, inactive:
CC1C2C(CCCO)=CC(C3C(=O)N(C(N)=O)C(=O)C23)N1Cc1cccc(OC(F)(F)F)c1 (stereo unspecified) 0.437
COC(=O)[C@@]1(Cc2ccccc2)[C@H]2c3cc(C(=O)N(C)C)n(Cc4nc5ccccc5[nH]4)c3C[C@H]2CN1C(=O)c1ccccc1 0.92
CO[C@H]1O[C@H](CO)[C@@H](OC(=O)Nc2cccc(F)c2)[C@H](OC(=O)Nc2ccc3c(c2)OCO3)[C@@H]1OC(=O)Nc1ccc2c(c1)OCO2 0.661
O=C1C2C=CC(C(O)c3ccccn3)N(Nc3ccc([N+](=O)[O-])cc3)C2C(=O)N1c1ccccc1 (stereo unspecified) 1.17
CC(C)N1C(=O)[C@@]2(Cc3ccccc31)c1ccccc1C(=O)N(Cc1ccccc1C(F)(F)F)[C@H]2c1ccc(CO)cc1 0.146
CN1C2C=C(c3ccc(CO)cc3)C(C3C(=O)N(C(N)=O)C(=O)C32)C1C1CC1 (stereo unspecified) 0.354
CC(C)C[C@@H]1NC(=O)[C@@H]2C[C@H](C(=O)NCCCCCNC(=O)CS)[C@H](c3ccc(O)cc3)N2C1=O 2.91
CN(C)CCCCNC(=O)[C@H]1C[C@H]2C(=O)N[C@@H](CCCCN(C)C)C(=O)N2[C@H]1c1ccc(O)cc1 0.655
CCOC(=O)C[C@H]1[C@H](OC(=O)c2ccccc2-c2ccccc2)[C@@H](NC(=O)CC(C)C)c2cc(OCCCO)ccc2N1C(=O)c1ccccc1 0.13
CCCCCCc1nc(-c2ccc(OC)nc2)c(C)c2c1[Si](C(C)C)(C(C)C)OC2 0.444
COCCCNC(=O)[C@]1(Cc2ccccc2CN=[N+]=[N-])N=C(c2ccc(OCCCO)cc2)O[C@@H]1c1ccccc1N=[N+]=[N-] 1.24
